Screens: PubChem, National Center for Advancing Translational Sciences (NCATS)
Hits are enriched below; roughly 3.6% of the tested compounds scored in any of these assays.
Rango release inh = prevents RanGTP from dissociating the Rango-importin beta complex; Biochemical FRET Rango-importin beta, RanGTP-induced dissociation; O95149+P62826; Potency, µM (doses to about 46.1 µM), inactives show top-dose activity change, negative = inhibition; actives 0.071% (n = 340,000); calls by dose curve; also: potency is read from the fitted curve at half-maximal effect; % of control where 0% means no effect; nearly all actives have a fitted effect of over 45% in size
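Compounds sat 5 min at room temperature with 0.1 uM Rango biosensor plus 0.25 uM importin beta, then FRET pre-read. RanGTP-RCC1 (0.6 uM Ran, 2mM GTP, 0.2 uM RCC1) added for 45 min, and the CFP/YFP post-read measured blocked complex dissociation.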
PI5P4K alpha inh = PI5P4K alpha (human) kinase inhibition. PI5P4Kalpha enzyme, ADP-Glo luminescence, 60 min; stronger effect = lower value. max response, %. actives 1.2% (n = 330,000); active = max response of -50% or lower; inconclusive = between -30% and -50%; inactive = -30% or higher; also: value at the top dose of about 77 µM; % is scaled to controls: 0 for no effect and ±100 for the full control effect
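PI5P4Kalpha ADP-Glo assay; 5 microM ATP final; 60 min RT reaction; HEPES pH 7.4/EGTA/CHAPS, 5% DMSO; controls lacking substrate or enzyme; luminescent end-point.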
PLK1 PBD inh = blocks phosphopeptide binding to human PLK1 polo-box domain; P53350; Plk1 PBD binding of FITC phosphopeptide, fluorescence polarization; Potency, µM, inactives show max response, negative = inhibition, hits mostly inhibitors; actives 2.8% (n = 360,000); also: potency is read from the fitted curve at half-maximal effect; series mostly up to about 57 µM; % is scaled to controls: 0 for no effect and ±100 for the full control effect; nearly all actives have a fitted effect of over 65% in size
VDR inhibitor = vitamin D3 receptor (human) inhibition | VDR-SRC2-3 peptide fluorescence polarization, 2 h | Potency, µM, for inactives: max response, negative = inhibition, usual class: inhibitors | actives 0.93% (n = 400,000) | AID 504847; also: potency is read from the fitted curve at half-maximal effect; % is scaled to controls: 0 for no effect and ±100 for the full control effect
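Fluorescence polarization assay of small-molecule disruption of VDR binding to coregulator peptide SRC2-3. Compounds and controls pin-transferred, then read after 2 h incubation at ambient room temperature.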
Rango complex inh = inhibitors of Rango-importin beta complex formation; Q14974; Rango CFP/YFP FRET sensor + importin beta, 45 min; Potency, µM (doses to about 92.2 µM), for the others: at the highest dose inhibition of complex formation; actives 0.031% (n = 340,000); calls by dose curve;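 also: potency is read from the fitted curve at half-maximal effect; 0% = DMSO wells and 100% = buffer wells lacking importin beta; nearly all actives have a fitted effect of over 15% in size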
Target sequence (Q14974 whole entry, looked up): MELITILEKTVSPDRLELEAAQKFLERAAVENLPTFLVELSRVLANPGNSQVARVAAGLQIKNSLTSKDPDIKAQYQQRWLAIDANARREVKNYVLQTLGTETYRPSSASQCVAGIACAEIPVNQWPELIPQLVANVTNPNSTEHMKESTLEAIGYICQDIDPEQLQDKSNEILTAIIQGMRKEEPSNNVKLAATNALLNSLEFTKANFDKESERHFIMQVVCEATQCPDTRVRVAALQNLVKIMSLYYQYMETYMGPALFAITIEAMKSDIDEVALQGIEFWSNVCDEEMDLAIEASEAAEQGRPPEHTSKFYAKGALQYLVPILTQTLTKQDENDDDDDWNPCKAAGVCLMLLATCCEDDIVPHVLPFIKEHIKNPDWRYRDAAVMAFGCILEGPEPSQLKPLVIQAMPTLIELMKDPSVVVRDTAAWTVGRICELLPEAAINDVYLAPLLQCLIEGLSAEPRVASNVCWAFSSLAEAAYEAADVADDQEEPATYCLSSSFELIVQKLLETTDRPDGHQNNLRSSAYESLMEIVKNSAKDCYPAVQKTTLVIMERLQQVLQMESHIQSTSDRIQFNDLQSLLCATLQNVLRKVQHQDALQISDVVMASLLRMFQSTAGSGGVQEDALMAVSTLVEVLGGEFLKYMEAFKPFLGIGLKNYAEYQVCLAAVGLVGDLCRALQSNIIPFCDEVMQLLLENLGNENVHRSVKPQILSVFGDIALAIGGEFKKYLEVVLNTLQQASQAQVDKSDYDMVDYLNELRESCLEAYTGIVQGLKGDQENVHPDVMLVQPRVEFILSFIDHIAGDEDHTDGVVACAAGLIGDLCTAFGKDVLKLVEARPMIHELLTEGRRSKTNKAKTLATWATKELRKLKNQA
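FRET biosensor Rango (snurportin 1 IBB between N-terminal EYFP and C-terminal Cerulean), 50 nM in PBS/1 mM DTT/0.02% Tween-20/0.1% BSA, preincubated 5 min RT with compound; 0.125 microM importin beta added, 45 min RT, CFP/YFP FRET ratio read.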
KAT2A inh = GCN5L2 (KAT2A) acetyltransferase inhibition | Q92830 | GCN5L2 HAT assay, ThioGlo1 CoA-SH fluorescence | Potency, µM (top dose mostly 58.9 µM), for inactives: top-dose activity change, negative = inhibition, usual class: inhibitors | actives 0.21% (n = 390,000) | AID 504327; also: potency is read from the fitted curve at half-maximal effect; % is scaled to controls: 0 for no effect and ±100 for the full control effect
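Fluorescence readout, Ex340nm/Em540nm: ThioGlo1 (50uM final) reacts with free CoA thiol released as 20nM GCN5L2 acetylates H3(1-25) peptide (75uM) using acetyl-CoA (70uM). Compound and enzyme sat 15 min beforehand; 20 min room-temperature reaction.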
TbPYK confirm = confirmation of Trypanosoma brucei pyruvate kinase inhibitors; shares compounds with PLK1 PBD inh; recombinant TbPYK, Kinase-Glo ATP luminescence; Potency, µM (titrated, usually from 76.9 µM), for the others: top-dose activity change, negative = inhibition, actives largely listed as inhibitors; actives 67% (n = 890); AID 720569; also: potency is read from the fitted curve at half-maximal effect; % is scaled to controls: 0 for no effect and ±100 for the full control effect; nearly all actives have a fitted effect of over 70% in size
TbPYK orthogonal = orthogonal confirmation of Trypanosoma brucei pyruvate kinase inhibitors. shares compounds with PLK1 PBD inh. recombinant TbPYK, ADP-Glo luminescence, 60 min. Potency, µM (titrated, usually from 76.9 µM), for the others: top-dose activity change, negative = inhibition, usual class: inhibitors. actives 62% (n = 890); also: potency is read from the fitted curve at half-maximal effect; % is scaled to controls: 0 for no effect and ±100 for the full control effect; nearly all actives have a fitted effect of over 75% in size
* marks the source's active call; other numbers are inactive results; ? = inconclusive; . = no result given. Unless noted, calls follow the shape of the dose curve; as a rule, active = well fitted curve in the direction sought with a large enough effect; inconclusive = small, poorly fitted or top-dose-only effect, or another doubt; inactive = no such curve, though single readings can be large; an effect the other way counts as inactive or inconclusive.

SMILES	Rango release inh	PI5P4K alpha inh	PLK1 PBD inh	VDR inhibitor	Rango complex inh	KAT2A inh	TbPYK confirm	TbPYK orthogonal
Cc1ccc(C2CC(=O)N3CN(c4ccc(Br)cc4)CSC3=C2C#N)o1 (stereo not drawn)	-15.9%	.	-12.9%	44.7µM*	-0.5%	?	31.6µM*	15.8µM*
CCOc1ccc(-c2c(C)nn3c(C)c(C(=O)NCC(C)c4ccccc4)cnc23)cc1OCC (stereo not drawn)	.	.	.	3.6%	.	-3.9%	.	.
O=C(CSc1cn[nH]n1)Nc1cccc(C(=O)O)c1	-12.3%	-63.7*	4.23µM*	44.7µM*	-1.6%	?	14.1µM*	35.5µM*
O=C(CSc1ncc2c(n1)-c1ccccc1N(Cc1ccc(F)cc1)S2(=O)=O)c1ccc(Cl)cc1	.	.	.	1.6%	.	3.7%	.	.
CCOC(=O)c1ccc2c(c1)C1C=CCC1C(C(=O)OCC)N2 (stereo not drawn)	?	?	-17.3%	-3.2%	?	-9.4%	-26.7%	-16.2%
O=[N+]([O-])c1ccc(Cl)c(S(=O)(=O)NC2=NCCC2)c1	3.0%	-3.5	1.4%	-21.3%	2.1%	-5.3%	.	.
CC1(C)CC(=O)C(=Cc2cn(-c3ccccc3)nc2-c2ccccc2)C(=O)C1	3.7%	-2.7	1.19µM*	?	0.3%	.	10µM*	?
CCCC(=O)NC1=C(Cl)C(=O)c2ccccc2C1=O	2.1%	-57.9*	2.99µM*	7.94µM*	-3.9%	.	7.08µM*	7.08µM*
O=C1CSC(=S)N1N=Cc1ccccc1O	-17.9%	-84.8*	13.4µM*	?	?	.	12.6µM*	12.6µM*
CCC[C@@H](CN1CCC[C@H]1CN1C(N)=NC[C@@H]1Cc1ccccc1)N1C[C@@H](Cc2ccccc2)N(CCCC2CCCC2)C1=N	-6.8%	-18.5	-2.0%	12.8%	4.1%	-2.3%	.	.
CC(C)(C)c1ccc(C(=O)N/C(=C\c2ccco2)C(=O)Nc2ccccc2C(=O)O)cc1	-2.9%	?	-18.6%	-17.3%	?	?	?	-25.7%
N#C/C(=C/c1ccc(N2CCOCC2)o1)c1ccc(Br)cc1	?	-25.7	17.0%	35.5µM*	?	-7.1%	?	35.5µM*
CCOc1ccc(C(O)(CCC(C)C)C(CN2CCOCC2)c2ccccc2)cc1 (stereo not drawn)	29.5%	10.2	-5.4%	-1.9%	?	-0.4%	.	.
CCc1ccc(OCC(=O)N(Cc2ccco2)Cc2ccccc2Cl)cc1	.	.	.	13.6%	.	-14.0%	.	.
O=C(NCc1ccccc1)C(=O)NCC(c1ccc2c(c1)OCO2)N1CCOCC1 (stereo not drawn)	.	.	.	6.6%	.	2.2%	.	.
Cc1ccc(N2CCN(C(=O)C3CCN(c4ncnc5c4nc4n5CCCCC4)CC3)CC2)c(C)c1	.	.	.	1.5%	.	-7.3%	.	.
CN1CCN(C(=S)c2ccc(Br)cc2)CC1	-3.8%	1.0	4.23µM*	?	-1.1%	-4.3%	7.08µM*	7.94µM*
O=C(O)c1ccc([N+](=O)[O-])c(CS(=O)(=O)c2ccc(Cl)cc2)c1	-7.9%	-2.1	-9.9%	-4.1%	-2.9%	-10.0%	.	.
Cc1ccc(Cl)cc1N(C)C(=O)c1noc2c1CCCCC2	.	.	.	2.0%	.	2.5%	.	.
COc1ccc(Nc2nc3c(S(=O)(=O)c4ccc(Br)cc4)nnn3c3ccsc23)c(OC)c1	.	.	.	6.9%	.	-16.6%	.	.
COc1ccc(C(=O)NCC(=O)N2CCN(c3ccc(Cl)cc3)CC2)cc1	1.1%	-4.9	-6.3%	6.1%	-1.3%	-20.7%	.	.
C/C=C(\C)C(=O)NCCN1C2=NC[C@H](C)N2C[C@@H]1Cc1ccc(OC)cc1	6.0%	-0.8	-2.1%	-10.0%	0.5%	0.5%	.	.
Cc1c(Cl)cccc1-n1nc(C)c2c(C)cc(=O)n(CC(=O)N3CCCc4ccccc43)c21	.	.	.	-10.4%	.	2.7%	.	.
Cc1ccc(Cn2c(SCCN3CCCCC3)nc3c2c(=O)[nH]c(=O)n3C)cc1	-9.6%	-12.7	7.52µM*	89.1µM*	3.9%	6.8%	15.8µM*	11.2µM*
CCN(CC)S(=O)(=O)c1ccc(C(=O)NC(=S)N(CCC#N)Cc2cccnc2)cc1	5.9%	-1.5	-9.5%	2.6%	-0.1%	-15.4%	12.6µM*	12.6µM*
SMILES	Rango release inh	PI5P4K alpha inh	PLK1 PBD inh	VDR inhibitor	Rango complex inh	KAT2A inh	TbPYK confirm	TbPYK orthogonal
Oc1ccc(C(=S)N2CCN(Cc3ccccc3)CC2)cc1	-5.5%	?	2.67µM*	50.1µM*	2.2%	-0.9%	15.8µM*	31.6µM*
O=C1C(=Cc2cccc(O)c2O)SC(=S)N1CCCN1CCOCC1	.	-71.4*	5.32µM*	.	.	.	4.47µM*	2.24µM*
C=C(C[C@]1(C(=O)OC)CC2(CC=C(C)C)C(=O)C(C(=O)CC(C)C)=C(O)C(CC=C(C)C)(C1)C2=O)C(=O)OC (stereo partly drawn)	.	.	.	-2.2%	.	.	.	.
Oc1ccc(C2C[C@H]3CC[C@@H]2C3)cc1O (stereo partly drawn)	6.4%	3.3	?	-13.5%	-3.7%	-3.6%	10µM*	14.1µM*
O=C1c2ccc3c4c(ccc(c24)C(=O)N1c1cccc(O)c1)C(=O)N(c1cccc(O)c1)C3=O	?	0.3	-3.2%	-7.7%	3.4%	-3.3%	.	.
CC1=C(C(N)=O)C(c2ccccc2[N+](=O)[O-])n2ncnc2N1 (stereo not drawn)	-1.6%	-3.8	8.44µM*	25.1µM*	0.7%	9.5%	25.1µM*	?
O=C(CN1C(=O)/C(=C/c2ccco2)SC1=S)Nc1ccc(O)c(C(=O)O)c1	-30.0%	?	?	-5.7%	0.8%	-35.2%	.	.
CCN(CC)CCNC(=O)Cc1nn(CC)c(=O)c2ccccc12	12.3%	.	-5.8%	-2.5%	-0.4%	-1.7%	.	.
Cc1ccccc1N1C(=O)CC(Sc2nnc(-c3ccccc3)o2)C1=O (stereo not drawn)	-14.0%	-11.2	0.0%	-11.0%	-3.2%	-23.6%	14.1µM*	17.8µM*
CSc1ccc(CCNC(=O)CCc2c(C)nc3ncnn3c2C)cc1	.	.	.	-17.9%	.	3.3%	.	.
Cn1c(=O)[nH]c(=O)c2c1nc(SCCN1CCCCC1)n2CCCc1ccccc1	18.3%	-10.0	2.38µM*	35.5µM*	-0.4%	-3.6%	3.55µM*	4.47µM*
COCCNC(=O)C(=O)Nc1cccc(Br)c1	-2.7%	.	-14.9%	-3.9%	1.1%	1.6%	.	.
c1ccc(-c2nnc(CN3CCN(c4ccccn4)CC3)o2)cc1	.	.	.	-2.2%	.	-12.0%	.	.
CCOC(=O)C1=C(C)N(CCCCCC(=O)O)C(=O)NC1c1ccc([N+](=O)[O-])cc1 (stereo not drawn)	0.0%	-1.7	-26.1%	-5.3%	-0.3%	8.0%	.	.
